# Assay results: PubChem BioAssay
# A number with no mark means an inactive call. Calls of active or inactive are those of the source. Rule as the data show it, unless noted: active = inhibition above about 44%; inactive = the rest.
# How the values were obtained:
# [1] = StAR promoter reporter inhibitors, counter-screen for LRH-1 inverse agonist project, cell-based, luminescence, high throughput (AID 651611; in the data active = inhibition above about 28%); conditions: StAR promoter luciferase reporter counterscreen, at 3.6 µM, active compounds read high
# [2] = target: Nuclear receptor subfamily 5 group A member 2 (Homo sapiens) (UniProt O00482); experiment: NR5A2 activity suppression in reporter cells – cell-based, luminescence, confirmation (AID 651613; in the data active = inhibition above about 42%;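 also: HEK293T cells co-transfected with LRH-1 and StAR promoter luciferase reporter; 0% = vehicle wells and 100% = parental cells lacking receptor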); conditions: cell-based LRH-1 luciferase reporter, inverse agonism; at 3.6 µM; active compounds read high
# [3] = target: Steroidogenic factor 1 (Homo sapiens) (UniProt Q13285); experiment: inverse agonism at SF1 nuclear receptor – cell-based, luminescence, high throughput, counter-screen for LRH-1 inverse agonist project (AID 651614); conditions: cell-based SF1 luciferase reporter, at 3.6 µM, active compounds read high;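 also: cells cotransfected with StAR promoter reporter and SF1 expression vector; 0% = vehicle on cells with receptor and 100% = vehicle on cells lacking receptor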
# [4] = compounds suppressing VP16-driven luciferase signal – cell-based, luminescence, high throughput, counter-screen for LRH-1 inverse agonist project (AID 651615; in the data active = inhibition above about 33%); conditions: Gal4-VP16 luciferase reporter cells, at 3.6 µM, active compounds read high
# Steroidogenic factor 1 (Homo sapiens), sequence (Q13285 whole entry, looked up, the tested form may be a part): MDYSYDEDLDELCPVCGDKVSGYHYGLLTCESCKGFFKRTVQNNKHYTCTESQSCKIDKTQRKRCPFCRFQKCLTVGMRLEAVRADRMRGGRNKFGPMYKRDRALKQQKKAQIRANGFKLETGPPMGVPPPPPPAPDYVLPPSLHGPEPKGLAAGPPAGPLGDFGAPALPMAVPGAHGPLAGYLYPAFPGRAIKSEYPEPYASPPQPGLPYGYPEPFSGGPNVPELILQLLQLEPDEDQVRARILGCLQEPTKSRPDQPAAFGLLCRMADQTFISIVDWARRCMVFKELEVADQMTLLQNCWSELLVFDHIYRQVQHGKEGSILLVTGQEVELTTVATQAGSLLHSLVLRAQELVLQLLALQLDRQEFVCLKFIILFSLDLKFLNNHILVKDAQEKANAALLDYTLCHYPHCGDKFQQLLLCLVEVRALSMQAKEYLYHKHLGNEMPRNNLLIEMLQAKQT
# Nuclear receptor subfamily 5 group A member 2 (Homo sapiens), sequence (O00482 whole entry, looked up): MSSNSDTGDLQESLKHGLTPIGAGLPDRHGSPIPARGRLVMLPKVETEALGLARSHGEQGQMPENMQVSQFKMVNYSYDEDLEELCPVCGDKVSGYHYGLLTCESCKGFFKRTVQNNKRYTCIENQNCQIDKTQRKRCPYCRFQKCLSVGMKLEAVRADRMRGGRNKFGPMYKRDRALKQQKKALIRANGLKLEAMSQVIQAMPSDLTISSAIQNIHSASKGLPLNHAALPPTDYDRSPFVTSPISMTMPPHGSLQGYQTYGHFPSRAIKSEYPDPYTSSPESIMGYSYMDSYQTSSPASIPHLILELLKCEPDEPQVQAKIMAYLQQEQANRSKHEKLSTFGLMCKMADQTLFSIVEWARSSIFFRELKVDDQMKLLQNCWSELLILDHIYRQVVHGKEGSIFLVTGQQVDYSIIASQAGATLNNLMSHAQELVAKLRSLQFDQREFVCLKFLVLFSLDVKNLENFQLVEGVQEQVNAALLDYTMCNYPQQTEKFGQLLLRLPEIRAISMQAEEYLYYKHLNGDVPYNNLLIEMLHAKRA
SMILES,inhibition [1],inhibition [2],inhibition [3],inhibition [4]
Nc1c2ccccc2nc2ccccc12,14.7%,106% (active),52.1% (active),90.4% (active)
O=C(Nc1ccc(N2CCN(C(=O)c3ccc(Cl)cc3)CC2)cc1)c1ccc([N+](=O)[O-])o1,24.9%,51.9% (active),66.2% (active),1.04%
CSCc1c(C(=O)Nc2ccccc2N2CCOCC2)oc2ccccc12,7.6%,65.9% (active),62.5% (active),14.2%
COc1cc2c(cc1OC)CN(C(=O)Cn1ccccc1=O)CC2,16.3%,56.6% (active),57.1% (active),6.2%
COc1cc(-c2cc(C(=O)Nc3ccncc3)c3ccccc3n2)cc(OC)c1OC,28.4% (active),40.9%,40.5%,-10.9%
Cc1ccc(CNC(=O)COc2ccc(C(=O)c3ccc(F)cc3)cc2)cc1,17.6%,51% (active),35.8%,-11.9%
Cc1ccc(CN2CCC[C@]3(N[C@H](c4ccc(C(F)(F)F)cc4)[C@@H]4C(=O)N(Cc5ccccc5)C(=O)[C@@H]43)C2=O)cc1,-2.71%,24.8%,28.4%,22%
CCn1c(=O)oc2cc(NC(=O)CCl)ccc21,44.4% (active),64.4% (active),65.9% (active),-54.9%
O=C1C(=C(I)I)c2ccccc2-c2ccccc21,2.21%,10.4%,-21.6%,-39.2%
